From PubChem BioAssay (Tox21) come the findings set out here.

Inconclusive results are not listed. Entries that show only a call come without a potency. A number with no mark means an inactive call. Calls of active or inactive are those of the source. The call rests on the fitted dose curve.
Potency means the concentration at half of the fitted maximal effect.

Chain of 5-hydroxytryptamine receptor 2A (Homo sapiens) (P28223 whole entry, looked up): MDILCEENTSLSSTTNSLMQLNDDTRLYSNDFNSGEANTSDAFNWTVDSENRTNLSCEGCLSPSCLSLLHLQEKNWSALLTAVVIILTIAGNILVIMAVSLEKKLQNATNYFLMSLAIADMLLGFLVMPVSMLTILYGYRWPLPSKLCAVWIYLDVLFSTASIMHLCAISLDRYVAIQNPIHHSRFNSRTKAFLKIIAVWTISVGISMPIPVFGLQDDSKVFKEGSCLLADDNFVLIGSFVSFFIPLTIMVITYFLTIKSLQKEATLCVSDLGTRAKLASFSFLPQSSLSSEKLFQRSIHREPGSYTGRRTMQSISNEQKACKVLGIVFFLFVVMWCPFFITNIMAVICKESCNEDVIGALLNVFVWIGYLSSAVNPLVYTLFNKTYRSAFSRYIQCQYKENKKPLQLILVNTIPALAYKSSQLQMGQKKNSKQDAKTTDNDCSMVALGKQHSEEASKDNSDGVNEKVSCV

The test addresses 5-hydroxytryptamine receptor 2A (Homo sapiens) (UniProt P28223). The test is described as follows: 5-hydroxytryptamine receptor 2A (HTR2A) small molecule agonists, cell-based qHTS assay (AID 1963587). Further: nearly all actives have a fitted effect of over 30% in size. As to conditions: HTR2A-CHO cells, calcium flux fluorescence, agonist mode; series mostly up to 76.8 µM. The text has this:
National Center for Advancing Translational Sciences [NCATS]
Division of Preclinical Innovation [DPI]
U.S. Environmental Protection Agency [EPA]
National Institutes of Environmental Health Sciences [NIEHS]
National Toxicology Program [NTP]
U.S. Food and Drug Administration [FDA]
The HTR2A receptor is a subtype of the 5-HT2 receptor that belongs to the serotonin receptor family and is a G protein-coupled receptor (GPCR). The HTR2A-CHO cell line stably expressing human 5-hydroxytryptamine receptor 2A (HTR2A) can be used for screening agonists of interactions between 5-HT2 and its ligands. The HTR2A-CHO calcium flux assay is a homogeneous fluorescence-based assay for detecting the intracellular calcium level using FDSS kinetic plate reader system.
HTR2A-CHO cells were dispensed at 2000 cells/3uL/well in 1536-well black-clear bottom plates using a Multidrop Dispenser. After the assay plates were incubated at a 37 C/5% CO2 incubator for 18 h, 3 uL of Dye Loading Buffer was transferred to the assay plate by a Flying Reagent Dispenser. The assay plates were incubated at 37 C for 1h. For agonist mode, 23 nL of compounds dissolved in DMSO, positive controls or DMSO only was transferred to the assay plate by a pin tool. The fluorescence intensity in the plates was measured using FDSS 7000EX kinetic plate reader for 2 min at 1 sec intervals.
On the technique in general: In qHTS, concentration-response curves come from the screen itself.
In the case of `OC(CCN1CCCC1)(c1ccccc1)C1CCCCC1` (stereo not given), the Potency entry was “inactive”.

Regarding `O=C(Nc1ccccc1)c1ccccc1O`, the Potency result was “inactive”.

Turning to `CCCCCCOC(=O)C(C)C`, the Potency result was “inactive”.

`CC(C)Cc1ccc(C(C)C(=O)OCc2ccccn2)cc1` (stereo not given): the Potency result was “inactive”.

Turning to `CC(=O)OCC[N+](C)(C)C`, the Potency result was “inactive”.

For `CCC(C(=O)O)c1ccc(N2Cc3ccccc3C2=O)cc1` (stereo not given), the Potency entry was “inactive”.

For the compound `CCCCCCCCCCCCCCCCCC(=O)OCCCCCCCCCCCCCC(C)C`, the Potency result is “inactive”.

On to `CCCCCCCCCCCCc1ccc(O)cc1`, for which the Potency result was “inactive”.

With `CC(C)(C)OC(=O)N1C[C@@H](F)C[C@H]1C(=O)O`, the Potency result is “inactive”.

With `C=C(C)C(=O)OC1CC(C)CC(C)(C)C1` (stereo not given), the Potency entry was “inactive”.

As to `C[N+]1(C)CCC(=C(c2ccccc2)c2ccccc2)CC1`, the Potency entry is “inactive”.

Consider `CCN(CCCCOC(=O)c1ccc(OC)c(OC)c1)C(C)Cc1ccc(OC)cc1` (stereo not given), for which the Potency is 12 µM (active).

With `CO[C@@H]1[C@H](OC(=O)/C=C/C=C/C=C/C=C/C(=O)O)CC[C@]2(CO2)[C@H]1[C@@]1(C)O[C@@H]1CC=C(C)C`, the Potency result is “inactive”.

In the case of `c1ccc(CNCCNCc2ccccc2)cc1`, the Potency entry was “inactive”.

Consider `COc1cnc(NS(=O)(=O)c2ccc(N)cc2)nc1`, for which the Potency entry was “inactive”.

With `NC(=O)NS(=O)(=O)c1ccc(N)cc1`, the Potency entry is “inactive”.

Take `Nc1cc(C(F)(F)F)ccc1S`: the Potency result is “inactive”.

Consider `CC1(C)CC(O)CC(C)(C)N1`, for which the Potency result is “inactive”.

For the compound `CCC(=O)C(=O)CC`, the Potency entry is “inactive”.

Take `O=C(O)c1c(O)c(-c2ccccc2)nc2ccccc12`: the Potency entry is “inactive”.

With `COc1ccc(S(=O)(=O)N2c3ccc(Cl)cc3[C@@](O)(c3ccccc3Cl)[C@H]2C(=O)N2CCC[C@@H]2C(N)=O)cc1OC`, the Potency result is “inactive”.

Turning to `Cc1c(C2(c3cc(Br)c(O)c(Br)c3C)OS(=O)(=O)c3ccccc32)cc(Br)c(O)c1Br`, the Potency entry is “inactive”.

On to `CCC(C)(CCCC(C)C)OC(C)=O` (stereo not given), for which the Potency result is “inactive”.

As for `c1ccc(C(O[C@H]2CCCN(CCc3ccc4c(c3)OCO4)C2)c2ccccc2)cc1`, the Potency result is “inactive”.

As for `CCCCCCCCCCCl`, the Potency result is “inactive”.

On to `O=c1[nH]sc2cc(Cl)ccc12`, for which the Potency entry was “inactive”.

`CCCCCCCCCCCC(=O)N(CC)CC`: the Potency result was “inactive”.

For the compound `c1ccc(C[P+](c2ccccc2)(c2ccccc2)c2ccccc2)cc1`, the Potency result is “inactive”.

Regarding `O=C(c1ccc(O)cc1)c1ccc(O)cc1`, the Potency result was “inactive”.

Take `N=C1N=C(N)c2ccccc21`: the Potency entry was “inactive”.

Regarding `NC(Cc1ccc(Cl)cc1)C(=O)O` (stereo not given), the activation is 0.604% [at 0.292 µM].

Regarding `COC(=O)C(C)(C)C`, the Potency entry is “inactive”.

Take `COc1cc(-c2nc(NC(=O)c3cc4cc(C)cc(C)c4n3CC(=O)O)sc2CCC2CCCCC2)c(OC)cc1Cl`: the Potency result is “inactive”.

Consider `CCCCCCCC`, for which the Potency entry is “inactive”.

Turning to `CO/N=C(\C(=O)N[C@@H]1C(=O)N2C(C(=O)O)=C(CSc3nc(=O)c(O)nn3C)CS[C@H]12)c1csc(N)n1`, the Potency result is “inactive”.

In the case of `CN(C)CCc1c[nH]c2ccc(C[C@H]3COC(=O)N3)cc12`, the Potency was 8.49 µM (active).

`On1nnc2ccccc21`: the Potency result was “inactive”.

Take `C=CC(=O)OCCCl`: the Potency entry is “inactive”.

As for `N#Cc1c(F)cccc1F`, the Potency result was “inactive”.

Consider `C=CC(C)(CCC=C(C)C)OC(=O)C(C)C` (stereo not given), for which the Potency entry is “inactive”.
